# Data: PubChem BioAssay (Tox21)
# Records with an inconclusive call do not appear. A call without a number means that no potency is given here. A number with no mark means an inactive call. Activity calls are given as the source filed them. Unless noted, calls follow the shape of the dose curve; as a rule, active = well fitted curve in the direction sought with a large enough effect in the repeat runs; inconclusive = weak or mixed curves; inactive = no such curve, though single readings can be large; an effect the other way counts as inactive or inconclusive.
# Tests used:
# [1] = qHTS assay to identify small molecule antagonists of the thyroid receptor (TR) signaling pathway - cell viability counter screen (AID 743064); also: nearly all actives have a fitted effect of over 50% in size
# Method in brief: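 In-well cytotoxicity read by CellTiter-Fluor (30 min, 37 C) following 23.5 h exposure of GH3 cells bearing a TRE-luciferase sensor. Compounds were added alongside 1 nM (final) T3 to drive TR transactivation.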
# [2] = qHTS assay to identify small molecule antagonists of the estrogen receptor alpha (ER-alpha) signaling pathway - cell viability counter screen (AID 743074; calls by dose curve;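 also: HEK293 cells carrying ER-alpha-UAS-bla reporter stimulated with 17beta-estradiol; nearly all actives have a fitted effect of over 45% in size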)
# [3] = qHTS assay to identify small molecule antagonists of the estrogen receptor alpha (ER-alpha) signaling pathway using the BG1 cell line - cell viability counter screen (AID 743081);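 also: compound given together with 17beta-estradiol as the ER stimulus; series mostly up to about 70 µM; nearly all actives have a fitted effect of over 45% in size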
# Aromatase (Homo sapiens) = Aromatase (Homo sapiens) (UniProt P11511); experiment: qHTS assay to identify aromatase inhibitors (AID 743083); also: series mostly up to about 70 µM; nearly all actives have a fitted effect of over 55% in size
# Sequence of Aromatase (Homo sapiens) (P11511 whole entry, looked up): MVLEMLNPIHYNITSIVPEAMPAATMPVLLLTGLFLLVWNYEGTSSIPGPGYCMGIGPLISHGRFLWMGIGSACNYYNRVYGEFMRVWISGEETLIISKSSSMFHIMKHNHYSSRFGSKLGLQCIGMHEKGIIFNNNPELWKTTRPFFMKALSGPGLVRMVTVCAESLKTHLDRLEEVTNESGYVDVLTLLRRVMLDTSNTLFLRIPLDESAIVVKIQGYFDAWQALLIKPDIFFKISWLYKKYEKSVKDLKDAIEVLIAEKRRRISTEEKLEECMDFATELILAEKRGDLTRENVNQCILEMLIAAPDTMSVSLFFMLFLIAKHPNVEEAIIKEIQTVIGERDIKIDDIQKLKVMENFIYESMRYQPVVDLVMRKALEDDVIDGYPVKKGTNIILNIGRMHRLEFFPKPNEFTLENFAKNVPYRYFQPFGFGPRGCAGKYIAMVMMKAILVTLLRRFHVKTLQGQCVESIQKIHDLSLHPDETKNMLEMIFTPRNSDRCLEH
# [4] = qHTS assay to identify aromatase inhibitors - cell viability counter screen (AID 743084);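 also: cells stimulated with testosterone during compound exposure; nearly all actives have a fitted effect of over 55% in size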
# [5] = biological target: Aryl hydrocarbon receptor (Homo sapiens) (UniProt P35869); experiment: qHTS assay to identify small molecule that activate the aryl hydrocarbon receptor (AhR) signaling pathway (AID 743085);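 also: HG2L7.5c1 human HepG2 liver cells with stably integrated DRE-driven firefly reporter; series mostly up to about 70 µM; nearly all actives have a fitted effect of over 15% in size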
# Sequence of Aryl hydrocarbon receptor (Homo sapiens) (P35869 whole entry, looked up): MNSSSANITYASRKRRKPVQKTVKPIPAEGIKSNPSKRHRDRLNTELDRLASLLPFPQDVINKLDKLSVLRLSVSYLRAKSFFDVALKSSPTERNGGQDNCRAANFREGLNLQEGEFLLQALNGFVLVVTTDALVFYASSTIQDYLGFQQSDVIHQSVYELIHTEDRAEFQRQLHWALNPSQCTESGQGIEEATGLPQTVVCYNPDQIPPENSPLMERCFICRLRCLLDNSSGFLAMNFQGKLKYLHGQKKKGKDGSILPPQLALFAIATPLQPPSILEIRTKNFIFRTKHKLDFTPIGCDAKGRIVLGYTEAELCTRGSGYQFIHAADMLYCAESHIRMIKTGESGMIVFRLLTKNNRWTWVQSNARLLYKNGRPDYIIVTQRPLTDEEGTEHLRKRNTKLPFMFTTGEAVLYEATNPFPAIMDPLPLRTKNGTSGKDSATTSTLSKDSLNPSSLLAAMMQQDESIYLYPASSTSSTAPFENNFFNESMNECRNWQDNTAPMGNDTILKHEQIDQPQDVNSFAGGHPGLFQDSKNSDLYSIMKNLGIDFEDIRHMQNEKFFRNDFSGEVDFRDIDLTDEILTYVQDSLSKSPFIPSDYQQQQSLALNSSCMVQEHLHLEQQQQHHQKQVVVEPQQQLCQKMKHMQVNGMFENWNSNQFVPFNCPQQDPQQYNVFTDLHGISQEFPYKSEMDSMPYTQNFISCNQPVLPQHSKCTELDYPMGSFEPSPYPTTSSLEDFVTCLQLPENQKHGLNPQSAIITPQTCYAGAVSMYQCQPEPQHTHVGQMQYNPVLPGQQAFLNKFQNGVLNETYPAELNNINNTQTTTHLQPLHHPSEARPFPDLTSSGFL
# Method in brief: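 Luminescence (ONE-Glo) from a dioxin-responsive-element luciferase reporter in HG2L7.5c1 HepG2 cells after 24 hr compound exposure at 37C; viability measured by CellTiter-Fluor fluorescence beforehand.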
# [6] = qHTS assay to identify small molecule that activate the aryl hydrocarbon receptor (AhR) signaling pathway - cell viability counter screen (AID 743086);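 also: HepG2 liver cells carrying the AhR DRE luciferase reporter; series mostly up to about 70 µM; nearly all actives have a fitted effect of over 45% in size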
# Method in brief: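 HepG2-AhR-luc (HG2L7.5c1) cells, 4000/well, treated 24 h at 37 C with compound; viability measured as CellTiter-Fluor fluorescence after 30 min in the same wells as the luciferase read.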
# [7] = biological target: Peroxisome proliferator-activated receptor gamma (Homo sapiens) (UniProt P37231); experiment: qHTS assay to identify small molecule agonists of the peroxisome proliferator-activated receptor gamma (PPARg) signaling pathway (AID 743094; active = well fitted activation curve with a large enough effect in the signal ratio in the repeat runs, not every such curve was filed as active; the % refers to the signal ratio)
# Sequence of Peroxisome proliferator-activated receptor gamma (Homo sapiens) (P37231 whole entry, looked up): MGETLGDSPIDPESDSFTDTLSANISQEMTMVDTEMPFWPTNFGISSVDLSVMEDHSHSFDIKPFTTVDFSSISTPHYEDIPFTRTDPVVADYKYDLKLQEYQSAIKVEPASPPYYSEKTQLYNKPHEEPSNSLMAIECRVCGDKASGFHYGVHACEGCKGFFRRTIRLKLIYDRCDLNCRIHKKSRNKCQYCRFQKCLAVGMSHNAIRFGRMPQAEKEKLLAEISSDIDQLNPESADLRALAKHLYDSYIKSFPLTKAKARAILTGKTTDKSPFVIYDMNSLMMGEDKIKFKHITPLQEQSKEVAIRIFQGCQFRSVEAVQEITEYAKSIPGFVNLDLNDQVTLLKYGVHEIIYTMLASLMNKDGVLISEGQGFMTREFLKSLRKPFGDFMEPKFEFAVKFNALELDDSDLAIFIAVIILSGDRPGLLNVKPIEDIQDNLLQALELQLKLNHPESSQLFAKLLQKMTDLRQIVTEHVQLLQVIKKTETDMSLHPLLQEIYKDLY
# Method in brief: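 GeneBLAzer PPARg UAS-bla HEK293H cells carrying a stably integrated beta-lactamase reporter were pre-incubated 5 h at 37C, then exposed to compounds in DMSO for 17 h at 37C; LiveBLAzer B/G FRET substrate was added for 1 h at room temperature and fluorescence read.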
# [8] = qHTS assay to identify small molecule antagonists of the peroxisome proliferator-activated receptor gamma (PPARg) signaling pathway - cell viability counter screen (AID 743194); details: Potency: co-treated with 50 nM rosiglitazone; also: nearly all actives have a fitted effect of over 55% in size
# Method in brief: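 Cytotoxicity counter screen in PPARg-bla HEK293H cells, same wells as reporter assay. Compounds plus 50 nM rosiglitazone (final) for 17 h at 37 C, then viability read by CellTiter-Glo luminescence.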
# [9] = qHTS assay for small molecule agonists of the antioxidant response element (ARE) signaling pathway (AID 743202; active = well fitted activation curve with a large enough effect in the signal ratio in the repeat runs, not every such curve was filed as active; the % refers to the signal ratio)
# Method in brief: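 ARE-bla HepG2 cells (beta-lactamase reporter under the antioxidant response element), plated 5 hours, then exposed to compounds 16 hours at 37 C. LiveBLAzer B/G FRET substrate added for 2 hours at room temperature; fluorescence intensity read.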
# [10] = qHTS assay for small molecule agonists of the antioxidant response element (ARE) signaling pathway - cell viability counter screen (AID 743203; calls by dose curve; also: nearly all actives have a fitted effect of over 55% in size)
# Method in brief: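 CellSensor ARE-bla HepG2 cells, 2,000 per well, rested 5 hrs at 37C/5% CO2, then exposed to compound in DMSO for 16 hrs; viability read as CellTiter-Glo luminescence after 30 min at room temperature, in the reporter wells.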
# [11] = qHTS assay for small molecule activators of the heat shock response signaling pathway - cell viability counter screen (AID 743209); also: nearly all actives have a fitted effect of over 50% in size
# Method in brief: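 CellSensor HSE-bla HeLa cells, plated overnight at 37 C/5% CO2, were exposed to compounds in DMSO for 5 h at 37 C. Viability was then read in the same wells by CellTiter-Glo luminescence after 30 min at room temperature.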
# [12] = qHTS assay for small molecule activators of the heat shock response signaling pathway (AID 743210; active = well fitted activation curve with a large enough effect in the signal ratio in the repeat runs, with a control signal flat, not every such curve was filed as active; the % refers to the signal ratio; also: series mostly up to about 63 µM)
# Method in brief: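 HSE-bla HeLa cells (beta-lactamase reporter under heat shock response elements), plated overnight, then exposed to compounds 5 h at 37 C; LiveBLAzer B/G FRET substrate added, 2.5 h at room temperature, fluorescence intensity read.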
# [13] = qHTS assay to identify small molecule antagonists of the thyroid receptor (TR) signaling pathway (AID 743065); also: nearly all actives have a fitted effect of over 55% in size; also: potency is read from the fitted curve at half-maximal effect
# Method in brief: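 GH3.TRE-Luc rat pituitary cells (two TREs driving luciferase) were dosed with compound, then stimulated with 1 nM T3 (final) for 23.5 h at 37 C. ONE-Glo luminescence was the read-out, with CellTiter-Fluor fluorescence as the cytotoxicity counter-screen.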
# [14] = test system: thyroid hormone receptor (rat, GH3 cells); experiment: qHTS assay to identify small molecule agonists of the thyroid receptor (TR) signaling pathway (AID 743066; calls by dose curve)
# [15] = biological target: Estrogen receptor (Homo sapiens) (UniProt P03372); experiment: qHTS assay to identify small molecule agonists of the estrogen receptor alpha (ER-alpha) signaling pathway (AID 743075; calls by dose curve)
# Sequence of Estrogen receptor (Homo sapiens) (P03372 whole entry, looked up): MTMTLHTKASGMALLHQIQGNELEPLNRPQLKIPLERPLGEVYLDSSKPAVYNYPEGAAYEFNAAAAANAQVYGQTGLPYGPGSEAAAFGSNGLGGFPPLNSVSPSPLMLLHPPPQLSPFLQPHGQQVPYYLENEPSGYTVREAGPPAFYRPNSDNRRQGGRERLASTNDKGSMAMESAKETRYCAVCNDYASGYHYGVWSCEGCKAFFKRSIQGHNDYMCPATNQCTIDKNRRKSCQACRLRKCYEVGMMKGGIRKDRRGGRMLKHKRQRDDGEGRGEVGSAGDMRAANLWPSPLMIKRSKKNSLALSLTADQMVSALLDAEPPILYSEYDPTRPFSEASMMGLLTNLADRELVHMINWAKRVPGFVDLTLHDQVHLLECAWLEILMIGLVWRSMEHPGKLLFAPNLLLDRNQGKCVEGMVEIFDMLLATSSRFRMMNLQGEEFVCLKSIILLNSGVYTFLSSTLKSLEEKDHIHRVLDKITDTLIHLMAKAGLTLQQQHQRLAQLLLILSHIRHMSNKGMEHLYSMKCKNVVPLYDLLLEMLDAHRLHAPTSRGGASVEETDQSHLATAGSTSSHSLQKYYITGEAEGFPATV
# [16] = biological target: Estrogen receptor (Homo sapiens) (UniProt P03372); experiment: qHTS assay to identify small molecule agonists of the estrogen receptor alpha (ER-alpha) signaling pathway using the BG1 cell line (AID 743079); also: nearly all actives have a fitted effect of over 20% in size; also: potency is read from the fitted curve at half-maximal effect
# [17] = qHTS assay to identify small molecule antagonists of the estrogen receptor alpha (ER-alpha) signaling pathway using the BG1 cell line (AID 743080; calls by dose curve;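 also: BG1 cells stimulated with 17beta-estradiol alongside compound; series mostly up to about 70 µM; nearly all actives have a fitted effect of over 25% in size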)
# Method in brief: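 BG1Luc4E2, endogenous ER-alpha, 4xERE-luc; 5 d charcoal-stripped FBS, phenol red free; 24 h plating; cpd + 17beta-estradiol 21.5 h, 37 C/5% CO2; CellTiter-Fluor viability 30 min, then ONE-Glo luciferase 30 min RT.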
# [18] = biological target: Peroxisome proliferator-activated receptor gamma (Homo sapiens) (UniProt P37231); experiment: qHTS assay to identify small molecule antagonists of the peroxisome proliferator-activated receptor gamma (PPARg) signaling pathway (AID 743191; calls by dose curve; also: series mostly up to about 63 µM; nearly all actives have a fitted effect of over 30% in size)
# Method in brief: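 GeneBLAzer PPARg UAS-bla HEK293H cells, 5 h post-plating, exposed to compounds 17 h at 37C. LiveBLAzer B/G FRET substrate added for 1 h at room temperature; beta-lactamase reporter read by fluorescence intensity.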
# [19] = biological target: Estrogen receptor (Homo sapiens) (UniProt P03372); experiment: qHTS assay to identify small molecule antagonists of the estrogen receptor alpha (ER-alpha) signaling pathway (AID 743069; active = well fitted curve in the direction sought with a large enough effect in the signal ratio in the repeat runs, not every such curve was filed as active; the % refers to the signal ratio)
# Method in brief: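 HEK293 ER-alpha-UAS-bla GripTite cells, held overnight in 2% charcoal-stripped FBS, 5,000 cells/well, preincubated 4 h, then compound plus 17beta-estradiol for 18 h at 37C. Beta-lactamase read by LiveBLAzer B/G FRET substrate, 2 h at room temperature.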
Structure (SMILES),Potency [1],Potency [2],Potency [3],Potency (Aromatase (Homo sapiens)),Potency [4],Potency [5],Potency [6],Potency [7],Potency [8],Potency [9],Potency [10],Potency [11],Potency [12],Potency [13],Potency [14],Potency [15],Potency [16],Potency [17],Potency [18],Potency [19]
CC1(C)CC(=O)CC(C)(C)N1[O],inactive,inactive,inactive,inactive,inactive,inactive,inactive,inactive,inactive,inactive,inactive,inactive,inactive,,,,,,,
Nc1ccccc1C(=O)OCC(O)CO (stereo not given),,,,,,,,,inactive,inactive,inactive,inactive,inactive,,,,,,,
CCC(C)(C)O,,inactive,inactive,inactive,inactive,inactive,inactive,inactive,inactive,inactive,inactive,inactive,inactive,inactive,inactive,inactive,inactive,inactive,inactive,
C[C@H]1[C@@H]2Cc3ccc(O)cc3[C@@]1(C)CCN2C,inactive,,,,inactive,inactive,inactive,,inactive,,inactive,inactive,inactive,,inactive,,,,,
CC(C)(C)NCC(O)c1cc(Cl)c(N)c(C(F)(F)F)c1 (stereo not given),,inactive,,inactive,,inactive,,inactive,inactive,inactive,inactive,inactive,inactive,inactive,inactive,inactive,inactive,inactive,inactive,inactive
CN1C(=O)CN=C(c2ccccc2)c2cc([N+](=O)[O-])ccc21,,inactive,inactive,inactive,,inactive,inactive,inactive,inactive,inactive,inactive,inactive,inactive,,inactive,inactive,,,inactive,inactive
CC(=O)NNc1ccccc1,,inactive,inactive,inactive,inactive,inactive,inactive,,inactive,inactive,inactive,inactive,,4.82 µM (active),inactive,,,,,
NCCc1cc(O)c(O)cc1O,,inactive,inactive,inactive,inactive,inactive,inactive,inactive,inactive,,inactive,inactive,inactive,,inactive,inactive,inactive,inactive,inactive,inactive
C=CC(C)(CCC=C(C)C)OC(=O)c1ccccc1N (stereo not given),,inactive,inactive,inactive,inactive,inactive,inactive,,inactive,inactive,inactive,inactive,inactive,inactive,inactive,,,,,
C[N+]1(CCF)[C@@H]2CC[C@H]1CC(OC(=O)C(O)(c1ccccc1)c1ccccc1)C2 (stereo not given in full),,,inactive,inactive,inactive,inactive,inactive,inactive,inactive,inactive,inactive,inactive,inactive,inactive,inactive,,15 µM (active),inactive,inactive,
CCCN(CCC)C(=O)Cc1c(-c2ccc(Cl)cc2)nc2ccc(Cl)cn12,,inactive,inactive,inactive,inactive,,inactive,inactive,inactive,,inactive,inactive,inactive,,inactive,inactive,inactive,inactive,,
C#CC(O)(C=CCl)CC (stereo not given),,,,,,,,,inactive,inactive,inactive,inactive,inactive,,,,,,,
CCOC(=O)c1cncn1C(C)c1ccccc1 (stereo not given),,inactive,inactive,inactive,inactive,inactive,inactive,inactive,inactive,inactive,inactive,inactive,inactive,inactive,inactive,inactive,inactive,inactive,inactive,
C=CCN1C[C@H](C)N([C@H](c2ccc(C(=O)N(CC)CC)cc2)c2cccc(OC)c2)C[C@H]1C,,inactive,inactive,inactive,inactive,inactive,inactive,,inactive,,inactive,inactive,inactive,,inactive,inactive,inactive,inactive,inactive,inactive
CC(Oc1cc(Cl)c(Cl)cc1Cl)C(=O)O (stereo not given),,inactive,inactive,inactive,inactive,inactive,inactive,,inactive,,inactive,inactive,inactive,,,inactive,inactive,inactive,,inactive
O=C(O)c1ccc(=O)[nH]c1,,,,,,,,,,inactive,inactive,inactive,inactive,,,,,,,
O=S(=O)(c1ccccc1)c1ccccc1,,inactive,inactive,inactive,inactive,inactive,inactive,inactive,inactive,inactive,inactive,inactive,inactive,inactive,inactive,,,,inactive,
